# Measurements reported in PubChem BioAssay (Tox21).
# Results filed as inconclusive are left out. Where a call stands in place of a potency, no number is given. Active and inactive are the calls of the source. Calls follow the shape of the dose curve; as a rule, active = well fitted activation curve with a large enough effect in the repeat runs; inconclusive = weak or mixed curves; inactive = flat fitted curve, though single readings scatter.
# Target: Nuclear receptor subfamily 1 group I member 2 (Homo sapiens) (UniProt O75469)
# Test: Human pregnane X receptor (PXR) activation by small molecules, qHTS assay (AID 1346985); also: nearly all actives have a fitted effect of over 40% in size
# Conditions: DPX-2 HepG2 CYP3A4-luciferase, 24 h; series mostly up to 38.3 µM
# Excerpt: National Center for Advancing Translational Sciences [NCATS]
# NIH Chemical Genomics Center [NCGC]
# U.S. Environmental Protection Agency [EPA]
# National Institutes of Environmental Health Sciences [NIEHS]
# National Toxicology Program [NTP]
# The Pregnane X receptor (PXR), a ligand activated nuclear receptor plays a critical role in the regulation of genes involved in drug metabolism and transporters. Activation of PXR may be involved in the unwanted adverse drug-drug interactions. […] Therefore, identification of compounds with the potential for PXR activation can be of importance in improving the efficacy of drugs with less toxicity and avoiding drug-drug interactions.
# DPX-2 (Puracyp, Inc.) cell lines, used for screening against human PXR activation has HepG2 cells co-transfected with a PXR response element and a luciferase construct containing CYP3A4 promoter. Increase in luciferase activity can be used to identify the compounds that activate the PXR pathway.
# DPX-2 cells were dispensed at 2,000 cells per well in 5uL of assay medium into white, solid-bottom 1536-well plates using a Multidrop Combi dispenser (Thermo Scientific). The assay plates were incubated at 37C for 5hr before transferring 23nL of test compounds dissolved in DMSO and positive control via Pintool station (Wako). The assay plates were incubated at 37C for 24hr. Then 5ul One-Glo assay reagent (Promega) was added to each plate by a Flying Reagent Dispenser (FRD, Aurora Discovery) and following 30 min incubation at room temperature, luciferase activity was quantified on a ViewLux plate reader (Perkin Elmer).
# Potency is read from the fitted curve at half-maximal effect.
row,Structure (SMILES),Potency
1,CCOP(=S)(OCC)Oc1cc(C)nc(C(C)C)n1,inactive
2,Nc1ccc(N)cc1,25.1 µM (active)
3,C[C@H]1C(=O)O[C@@H]2CCN3CC=C(COC(=O)[C@](C)(O)[C@]1(C)O)[C@H]23,inactive
4,C[C@]12CC[C@H](O)CC1=CC[C@@H]1[C@@H]2CC[C@]2(C)C(=O)CC[C@@H]12,inactive
5,O=C/C=C/c1ccccc1,inactive
6,Nc1nc(N)nc(NC2CC2)n1,inactive
7,CNCC(O)c1ccc(O)cc1 (stereo not given),inactive
8,O=[N+]([O-])c1cc([As](=O)(O)O)ccc1O,inactive
9,COP(=S)(OC)SCN1C(=O)c2ccccc2C1=O,inactive
10,C=CCN=C=S,inactive
11,COP(=S)(OC)Oc1ccc(SC)c(C)c1,inactive
12,Cc1cc(O)ccc1Cl,inactive
13,NNc1ccccc1,inactive
14,Oc1c(Br)cc(Br)cc1Br,inactive
15,CNC(=O)Oc1cccc2ccccc12,inactive
16,CCCCCCCCCCCCCCCCCC(=O)O,inactive
17,COC(C)(C)CCCC(C)C/C=C/C(C)=C/C(=O)OC(C)C (stereo not given),11.2 µM (active)
18,OC[C@@H](O)[C@H]1O[C@@H]2O[C@H](C(Cl)(Cl)Cl)O[C@@H]2[C@H]1O,inactive
19,O=C(O)COc1ccccc1,inactive
20,Nc1ccc([As](=O)(O)O)cc1,inactive
